High-throughput results from PubChem BioAssay.
CBFb RUNX1 block – CBF-beta/RUNX1 interaction disruption. Potency, µM (series often up to 59.8 µM), inactives show at the highest dose activity, negative = inhibition, most hits filed as inhibitors. AlphaScreen CBFb-His/RUNX1-biotin binding, biochemical. 230,000 tested, under 10 active; note: % of control where 0% means no effect
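Inhibition was taken as any reduction in AlphaScreen signal from the CBF-beta–RUNX1 pair (His and biotin tags, 30 nM each), measured after compound (15 min) and bead (90 min) incubations at room temperature.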
HPGD block – blocks human HPGD enzyme activity; 4.3% of 150,000 active; Potency, µM, for inactives: at the highest dose activity change, negative = inhibition, usual class: inhibitors; P15428; purified HPGD, NADH fluorescence kinetic, PGE2 substrate; active = well fitted inhibition curve with a large enough effect, not every such curve was filed as active; inconclusive = small, poorly fitted or top-dose-only effect, or another doubt; inactive = no such curve, though single readings can be large or run the other way; note: potency is the fitted concentration of half-maximal effect; % is set by controls: 0 for no effect and ±100 for the full control effect
Target sequence (P15428 whole entry, looked up): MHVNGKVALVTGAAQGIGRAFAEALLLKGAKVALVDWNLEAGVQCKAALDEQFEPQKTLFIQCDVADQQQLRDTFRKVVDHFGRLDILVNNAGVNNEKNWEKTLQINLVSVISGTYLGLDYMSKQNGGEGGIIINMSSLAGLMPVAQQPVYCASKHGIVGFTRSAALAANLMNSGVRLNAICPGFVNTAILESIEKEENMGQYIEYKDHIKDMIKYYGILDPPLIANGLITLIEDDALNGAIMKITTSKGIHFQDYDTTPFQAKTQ
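20 nM HPGD preincubated 15 min at room temperature with compound in 50 mM Tris-HCl pH 8, 0.01% Tween 20. Started with 1 mM NAD+ and 30 uM prostaglandin E2; NADH fluorescence (360/450 nm) read 5 times over 30-s intervals, last minus first.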
ALDH1A1 inh – ALDH1A1 (human) enzyme inhibition; Purified ALDH1A1, NADH fluorescence, propionaldehyde substrate; P00352; Potency, µM (doses to about 75.3 µM), without a hit: top-dose activity, negative = inhibition, hits mostly inhibitors; 7.3% of 220,000 active; active = well fitted inhibition curve with a large enough effect, not every such curve was filed as active; inconclusive = small, poorly fitted or top-dose-only effect, or another doubt; inactive = no such curve, though single readings can be large or run the other way;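 note: potency is the fitted concentration of half-maximal effect; plate controls were no enzyme wells and a reference inhibitor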
HTT aggregate – mutant huntingtin aggregation inhibition. 1.1% of 220,000 active. Potency, µM (series often up to 46.1 µM), for the others: at the highest dose activity change, negative = inhibition, usual class: inhibitors. AID 1688. PC12 HttQ103-GFP aggregates, Acumen cytometry, 40 h; note: potency is the fitted concentration of half-maximal effect; % is set by controls: 0 for no effect and ±100 for the full control effect; nearly all actives have a fitted effect of over 60% in size
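Inducible Q103 Huntingtin exon 1–GFP PC12 line, 1500 cells/well in phenol red free DMEM with 5% equine and 5% calf serum. Tebufenozide 100 nM induced expression; compounds titrated; aggregates quantified by cytometry.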
HTT cytoprotect – Huntington cell model cytoprotection by ATP luminescence; PC12 HTT-Q103 induced, cytoprotection, ATP luminescence, 40 h; Potency, µM (highest dose often 56.4 µM), inactives show cytoprotection (ATP increase), most hits filed as activators; 0.14% of 230,000 active; AID 1471; note: potency is the fitted concentration of half-maximal effect; % of control where 0% means no effect; nearly all actives have a fitted effect of over 45% in size
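Cells were plated at 1500 per well in phenol red-free DMEM with 5% equine and 5% calf serum. Tebufenozide (100 nM final) and compounds were added, then ATPlite reagent, and luminescence was read.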
KDM4E inh – inhibitors of human JMJD2E histone demethylase; AID 2147; B2RXH2; 1.6% of 230,000 active; Potency, µM (series often up to 57.1 µM), for inactives: at the highest dose activity change, negative = inhibition, actives largely listed as inhibitors; JMJD2E catalytic domain, FDH-coupled NADH fluorescence (FDH is formaldehyde dehydrogenase);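 note: potency is the fitted concentration of half-maximal effect; 0% = wells with enzyme and -100% = buffer wells without enzyme; nearly all actives have a fitted effect of over 50% in size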
Target sequence (B2RXH2 1-337 limits assumed): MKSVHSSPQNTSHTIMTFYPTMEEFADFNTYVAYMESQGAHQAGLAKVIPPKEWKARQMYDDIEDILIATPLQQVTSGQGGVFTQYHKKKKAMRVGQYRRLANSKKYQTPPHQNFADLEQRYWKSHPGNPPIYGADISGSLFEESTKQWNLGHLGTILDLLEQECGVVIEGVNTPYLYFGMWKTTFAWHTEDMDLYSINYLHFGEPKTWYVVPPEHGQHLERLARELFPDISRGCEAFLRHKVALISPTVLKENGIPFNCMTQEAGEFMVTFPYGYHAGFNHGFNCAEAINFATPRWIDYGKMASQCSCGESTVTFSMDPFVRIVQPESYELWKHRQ
Numbers without * were called inactive; ? = inconclusive; nt = no result shown; [ ] = dose if it differs, or a comment. Rows were chosen to be rich in hits. Some 9.8% of all compounds tested hit in one or more screens of this group. Unless noted, calls come from the whole dose curve; as a rule, active = well fitted curve in the direction sought with a large enough effect; inconclusive = small, poorly fitted or top-dose-only effect, or another doubt; inactive = no such curve, though single readings can be large; an effect the other way counts as inactive or inconclusive.

SMILES	CBFb RUNX1 block	HPGD block	ALDH1A1 inh	HTT aggregate	HTT cytoprotect	KDM4E inh
Clc1nn2cnnc2c2ccccc12	10%	nt	3%	?	?	-9%
Cc1ccc(OCCn2cnc3ccccc3c2=O)c([N+](=O)[O-])c1	1%	-6%	9%	12%	7%[0.074 µM]	2%
CNC(=O)COC(=O)c1ccc(Cl)c(S(=O)(=O)N2CCCC2)c1	-1%	nt	?	?	2.8µM*	-7%
CC(=O)Nc1ccc(SCC(=O)c2cc(C)n(C)c2C)cc1	-2%	-3%	-7%	-7%	-3%	6%
Clc1cccc2sc(N3CCN(c4ccccc4)CC3)nc12	10%	-27%	4%	15%	-26%[0.074 µM]	2%
COCCN1Cc2cccc(C(=O)NCCCN3CCCC3=O)c2C1=O	13%	nt	nt	-1%[9.22 µM]	1%[10 µM]	3%
Cc1ccc(C(CC(=O)N2CCOCC2)c2ccco2)cc1 (stereo not drawn)	4%	20µM*	?	13%	-4%[10 µM]	-3%
CC1CCCC(C)N1C(=O)CSc1nc2ccccc2s1 (stereo not drawn)	5%	2.2µM*	22µM*	1%	4%	-4%
COCCNC(=O)Cc1cn(C)c2ccccc12	-2%	-5%	5%	9%	-5%	?
Cc1ccc(NC(=S)NNC(=S)NC2CCCCC2)cc1	-4%	nt	3.2µM*	1%	-27%	-5%
C[C@@H](C1[C@@H](O)CC2C3C=CC4C[C@@H](O)CC[C@]4(C)[C@H]3CC[C@@]21C)[C@@H]1CCCCN1 (stereo partly drawn)	-7%	-8%	4%	nt	1%	3%
CN(C)c1ccc(C2NCC(CCl)O2)cc1 (stereo not drawn)	5%	-5%	1.4µM*	-2%	15%	-13%
O=C(C[N+]1(CC#Cc2ccccc2)CCCCC1)c1ccc(Cl)cc1	3%	nt	22µM*	-21%	5%	-6%
Cc1cc(NS(=O)(=O)c2ccc(NC(=O)/C=C/c3ccc(C)o3)cc2)nc(C)n1	3%	nt	3.5µM*	-4%	-2%	?
O=C(/C=C/c1ccccc1)NCCSCc1ccccc1	12%	3.2µM*	1µM*	4%	nt	-1%
COc1ccc(/C=N/NC(=O)CO/N=C(\C)c2cccs2)cc1	1%	-20%	22µM*	-8%[9.22 µM]	7%	11%
CC(O)C1CCC2C3CCC4CC(O)CCC4(C)C3CCC12C (stereo not drawn)	nt	nt	nt	12%	-86%	nt
Cc1ccc(OCC(=O)NCCC2=CCCCC2)cc1	4%	-20%	?	-23%	nt	-2%
Cn1c(N)c(C(=O)c2ccc(Cl)cc2)c(=O)n(C)c1=O	2%	nt	9%	2.5µM*	-1%[10 µM]	0%
Cc1ccccc1N=Nc1c(C)[nH]n(C(N)=S)c1=O	-24%	-24%	20µM*	-21%	nt	1%
O=C(O)CCCN1C(=O)/C(=C/c2ccc(-c3nc4ccccc4s3)o2)SC1=S	1%	18µM*	?	18%	26%[10 µM]	-2%
CSC1=N/C(=C\c2ccc(C)o2)C(=O)S1	1%	?	10µM*	?	3%	-1%
O=C1CN(S(=O)(=O)c2ccccc2C(F)(F)F)CCN1	4%	nt	-1%	-5%	-6%	-2%
COc1ccc(NC(=O)c2sc(SC)nc2N)cc1	-3%	-7%	-4%	nt	-26%[10 µM]	-5%
N#CCc1nc(CSc2nc3ccccc3s2)cs1	-2%	25µM*	?	4%	18%	0%
SMILES	CBFb RUNX1 block	HPGD block	ALDH1A1 inh	HTT aggregate	HTT cytoprotect	KDM4E inh
O=C(O)C(c1ccccc1)C(c1ccccc1)c1ccccc1 (stereo not drawn)	8%	nt	11%	-16%	-44%	0%
CC(C)(C)n1nc2c(c1NC(=O)c1ccc(Br)cc1)CS(=O)C2 (stereo not drawn)	1%	-17%	5%	0%	-23%	2%
COc1cc(C(=O)ON=C2C=C(C)C(=O)C(C)=C2)cc(OC)c1OC	9%	-15%	-3%	?	15%[10 µM]	-4%
CC1=C(C(N)=O)C(c2ccc(Cl)cc2Cl)n2ncnc2N1 (stereo not drawn)	6%	-3%	7%	3%	8%[10 µM]	1%
CC(=O)c1cccc(N2Cc3ccccc3C2=NC(=O)CCl)c1	14%	nt	3.5µM*	21%	-6%	-11%
COc1ccc(C(O)CNc2ccc(C)cc2)cc1 (stereo not drawn)	-8%	-11%	20µM*	15%	-8%	-3%
CCn1c(SCC(=O)NCc2ccccc2)nc2nc3c(cc2c1=O)CCCC3	2%	nt	-16%	6%	-10%[10 µM]	4%
CCCn1c(-c2ccc(F)cc2)nc2c(N3CCN(Cc4nc(OC)cc(OC)n4)CC3)nc(C)nc21	2%	-23%	-14%	nt	-58%	?
O=[N+]([O-])c1cc(Cl)cc(/C=N\Nc2ccccn2)c1O	-15%	-17%	1%	2.2µM*	-72%	-6%
CCc1cc2c(-c3ccccc3)cc(=O)oc2cc1OC(=O)c1cccs1	-12%	3.2µM*	-1%	-14%	2%[10 µM]	10%
COc1ccccc1C1(CC(=O)N2CCOCC2)CCOC(C(C)C)C1 (stereo not drawn)	2%	-23%	6%	1%[9.22 µM]	2%	-3%
O=C(Nc1nnc(SCc2ccc(F)cc2)s1)C1CC(=O)N(c2ccc3c(c2)OCCO3)C1 (stereo not drawn)	-14%	?	-12%	14%	7%[1.9 µM]	-3%
Cc1ccc2[nH]c(O)c(N=O)c2c1	11%	nt	32µM*	7%[9.22 µM]	-8%[10 µM]	9%
CCn1c(SCC(=O)N2CCN(c3cccc(Cl)c3)CC2)nc2ccccc2c1=O	5%	-18%	28µM*	-7%	17%[1.9 µM]	?
Oc1ccc(C=Nc2cccc3ncccc23)c(O)c1	-22%	-7%	-2%	-5%	1%[10 µM]	?
O=C(NCc1cccs1)C(=O)NCC1OCCCN1S(=O)(=O)c1cccs1 (stereo not drawn)	-6%	nt	14µM*	17%	-32%	4%
Cc1ccc(C2CC(=O)N3CN(Cc4ccco4)CSC3=C2C#N)cc1 (stereo not drawn)	-5%	16µM*	11µM*	9%	6%	-26%
Oc1ccc(Cc2nccc3cc(O)c(O)cc23)cc1O	nt	-10%	-8%[13.5 µM]	nt	6%[10 µM]	nt
N[C@@H](CO)C(=O)O	-9%[21.7 µM]	-2%	1%	nt	?	?
